# Inconclusive results are not listed. Calls of active or inactive are those of the source. Rule for the calls: active = hit-call score of the fitted dose curve at least 0.9, where 1 is the maximum; inconclusive = response in the unintended direction; inactive = score below 0.9.
# Test: ACEA_ER_AUC_viability: ACEA Biosciences xCELLigence Real-Time Cell Analysis on Estrogen Receptor Agonism for Viability (AID 2283782);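 note: hit means loss of impedance signal meaning reduced cell growth or viability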
# Procedure, shortened: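 Viability endpoint: reduced impedance area under the curve relative to DMSO, recorded by real-time electrode sensing over ~80 h of continuous exposure. Duplicate plates of T47D in hormone-depleted medium; eight concentrations, 1:4 dilutions, 100 uM maximum.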
SMILES,AC50,outcome
C=CC(=O)NC(C)(C)CS(=O)(=O)O,11.2 µM (active),
C=C[Si](C)(C)O[Si](C)(C)C=C,,inactive
CC(C)(C)c1ccc(N)cc1,,inactive
C=C1C2CCC(C2)C1(C)C (configuration not stated),,inactive
COC(=O)/C=C\C(=O)O,,inactive
O=C1CCCCCCCCCCCCCCCO1,,inactive
CCC(C)(C)C1CCCCC1OC(C)=O (configuration not stated),,inactive
CC/C=C\CCOC(=O)CCCCC,,inactive
COc1cc(C)ccc1C(C)C,,inactive
Cn1c(=O)[nH]c2ncn(C)c2c1=O,,inactive
CC1OC1C1CCC2(C)OC2C1 (configuration not stated),,inactive
O=S1(=O)OC(c2ccc(O)cc2)(c2ccc(O)cc2)c2ccccc21,,inactive
CCCCCC(C)O (configuration not stated),,inactive
CCCOC(=O)CCCCC(=O)OCCC,50 µM (active),
CCCCCCCCCCOC(C)=O,,inactive
CC(=O)CC(N)=O,,inactive
CCOC(=O)Cc1cccc2ccccc12,50 µM (active),
O=S(=O)(O)c1ccc2cc(O)c(S(=O)(=O)O)cc2c1,50 µM (active),
CCO[Si](CCCN=C=O)(OCC)OCC,,inactive
C/C=C\C/C=C/CCCCCCCCOC(C)=O,82.3 µM (active),
CCCCCCCCO[C@@H]1O[C@H](CO)[C@@H](O)[C@H](O)[C@H]1O,,inactive
FC(F)(F)C(=NOCC1OCCO1)c1ccc(Cl)cc1,74.9 µM (active),
CC(C)COC(=O)C=Cc1ccccc1,,inactive
CCC(C)C=O (configuration not stated),39.7 µM (active),
Cc1cc(C)c(C)c(C)c1,,inactive
CC(C)c1ccc(C#N)cc1,50 µM (active),
C=CC(C)(CCC=C(C)C)OC(=O)C(C)C (configuration not stated),,inactive

# From PubChem BioAssay (EPA / NIEHS)
